In PubChem BioAssay (NCATS):
The other results are listed elsewhere or left out. Active and inactive are the calls of the source. The call rests on the fitted dose curve; in most records, active means well fitted inhibition curve with a large enough effect; inconclusive means small, poorly fitted or top-dose-only effect, or another doubt; inactive means no such curve, though single readings can be large or run the other way.

The molecules below were run against Vitamin D3 receptor (Homo sapiens) (UniProt P11473) (assay: qHTS for Inhibitors of the vitamin D receptor (VDR): Hit Validation using a Fluorescein Assay (AID 602200)). Conditions: VDR-coactivator binding, fluorescein fluorescence polarization.
Description: The vitamin D receptor (VDR) is a ligand-activated transcription factor and is partially responsible for the regulation of the endocrine system. This includes the transcriptional regulation of genes involved in the production of the parathyroid hormone (PTH) and the regulation of the blood calcium level. High levels of PHT can cause hypercalcemia in the case of primary and tertiary hyperparathyroidism. The VDR-mediated gene regulation, activated by its ligand 1,25-dihydroxyvitamin D3 (1,25-(OH)2D3), is governed by the recruitment of coactivators. Our hypothesis is that small molecules, with the ability to inhibit the interaction between VDR and certain coactivators, are able to selectively modulate VDR-mediated transcription. Our long term objective is the application these VDR-coactivator inhibitors to study the role of VDR-coactivator binding for specific VDR regulated genes. Ultimately, these molecules can be developed into new treatments for hypercalcemic hyperparathyroidism. No small molecule or non-peptide inhibitors are known for the VDR-coactivator interaction.
In a collaboration between the University of Wisconsin, Milwaukee and the NIH Chemical Genomics Center (NCGC) a HTS-compatible enzymatic assay was developed. The assay uses fluorescence polarization as its read-out to measure the inhibition between VDR and coregulator peptide SRC2-3 exerted by small molecules. This assay was used to screen the NIH Molecular Libraries Small Molecule Repository (MLSMR). The HTS assay detects polarization at 665 nm emitted by the Alexa Fluor 647 dye. This validation assay measures polarization of fluorescein emission at 521 nm
NIH Chemical Genomics Center [NCGC]
NIH Molecular Libraries Probe Centers Network [MLPCN]
Assay Submitter (PI): Alexander Arnold, University of Wilwaukee
Four microliter of either 1.5 uM VDR-LBD, 5 uM LG19078, and 5 nM SRC2-3 Fluorescein (all final concentrations) in columns 1, 2, and 5 to 48 or 5 nM SRC2-3 Fluorescein in columns 3 and 4 are dispensed into black medium-binding solid bottom Greiner plates. Both solutions are kept at 4 deg C and protected from light and dispensed using a Kalypsys dispenser. Then 23 nl of compounds and controls are added with Kalypsys pintool. […] Plate is centrifuged at 1000 RPM for 15 seconds to remove any residual bubbles. The plate is then incubate at ambient room temperature for 2 hours. It is then read on the Envision for a fluorescent polarization read-out (Ex 495 nm/Em 520 nm)
Potency means the concentration at half of the fitted maximal effect.

Sequence of Vitamin D3 receptor (Homo sapiens) (P11473 whole entry, looked up): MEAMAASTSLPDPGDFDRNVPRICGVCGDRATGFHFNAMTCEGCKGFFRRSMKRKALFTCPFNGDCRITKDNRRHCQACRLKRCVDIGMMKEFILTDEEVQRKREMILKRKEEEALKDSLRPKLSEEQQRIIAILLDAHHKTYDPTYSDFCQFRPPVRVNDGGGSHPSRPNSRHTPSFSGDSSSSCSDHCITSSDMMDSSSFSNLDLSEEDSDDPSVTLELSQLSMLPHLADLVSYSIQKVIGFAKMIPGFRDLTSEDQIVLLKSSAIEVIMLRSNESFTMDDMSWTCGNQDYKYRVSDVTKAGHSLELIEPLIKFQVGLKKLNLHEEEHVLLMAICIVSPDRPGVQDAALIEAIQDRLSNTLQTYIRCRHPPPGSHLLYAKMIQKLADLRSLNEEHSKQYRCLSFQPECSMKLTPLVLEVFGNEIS

Potency, active:
O=C(/C=C/c1ccc(Cl)c([N+](=O)[O-])c1)c1cccnc1 2.51 µM, c1ccc2c(C[n+]3csc4ccccc43)cccc2c1 7.08 µM, CC1CCN(C(=S)c2ccc(-c3ccc(Cl)cc3Cl)o2)CC1 25.1 µM, C[C@@H](NC(=O)OC(C)(C)C)c1nnc(S(=O)(=O)Cc2ccccc2)o1 17.8 µM, O=C(Nc1nc(-c2ccncc2)cs1)C1COc2ccccc2O1 (stereo not given) 3.16 µM, Cc1ccc(-c2nc3ccccn3c2Nc2c(C)cccc2C)o1 28.2 µM, CCCCS(=O)(=O)c1oc(-c2cccs2)nc1S(=O)(=O)c1ccccc1 3.16 µM, O=C(/C=C/c1ccccc1)c1ccccc1O 14.1 µM, Cc1cccc(Oc2c([N+](=O)[O-])c(=O)n(C)c3ccccc23)c1 20 µM, O=C1C=C(c2ccc(Cl)cc2)C(=O)N1Nc1ccccc1 1.78 µM, CCOC(=O)c1sc(=S)n2c1[nH]c(=O)c1ccc(C(=O)OC)cc12 6.31 µM, CC(=O)N(C1=C(Cl)C(=O)c2ccccc2C1=O)c1ccc(C(=O)O)cc1 2.82 µM, Cc1cc(C)nc(S/C=C/C(=O)c2ccccc2)n1 3.55 µM, Cc1ccc(O)c(NC(=O)CCS(=O)(=O)c2nc(-c3ccc4c(c3)OCO4)cc(C(F)(F)F)n2)c1 6.31 µM, CCOc1ccc(N(Cc2ccccc2)C(=O)c2nc(S(C)(=O)=O)ncc2Cl)cc1 3.55 µM, COC(=O)c1sc(-c2ccc(C(C)(C)C)cc2)cc1NC(=O)/C=C/C(=O)O 14.1 µM, COc1ccc(OCc2nnc3n2N=C(c2ccccc2)C(CC(=O)O)S3)cc1 (stereo not given) 1.12 µM, O=c1[nH]c(/C=C\c2cccc(C(F)(F)F)c2)nc(O)c1[N+](=O)[O-] 10 µM, O=C(Nc1ccccc1)c1nnsc1S(=O)(=O)c1ccc(Cl)cc1 7.08 µM, CC(=O)N1CC[n+]2c(-c3ccc([N+](=O)[O-])cc3)csc21 3.98 µM
